{"source": "PubChem BioAssay (NCI)", "note": "About 83,000 compounds went through this panel and 20% of them were active in at least one assay; those are over-represented in the sample as a whole.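 A percent growth of 40 corresponds to 60% growth inhibition; 0 means no net growth; -100 means all cells died. Active threshold: below 10.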 Values without a mark were called inactive. Calls of active or inactive are those of the source.", "data": [{"test_system": "HCT-15 colon", "assay": "NCI-60 one-dose screen, 48 h (100 = growth as untreated, 0 = no growth, -100 = all killed)", "settings": "10 µM unless noted", "values": [{"smiles": "CCOC(=O)c1c(-c2ccccc2)n2c(=O)cc(C)c3c(O)c(O)cc1c32", "growth": "28.8%"}, {"smiles": "CCOC(=O)c1n[nH]n2c1nc(=O)c1cnn(C)c12", "growth": "105%"}, {"smiles": "COc1cccc(/C=C/C(=O)c2cc3c(N)c(C(=O)Nc4cccc(Cl)c4C)sc3nc2C)c1", "growth": "-57.4% (active)"}, {"smiles": "COc1ccc2cc(-c3ccc(-c4ccc(C(=N)N)s4)s3)ccc2c1", "growth": "-81.6% (active)"}, {"smiles": "O=C1NC(=C(Cl)Cl)/C(=N/S(=O)(=O)NCCc2c[nH]c3ccccc23)N1", "growth": "98.6%"}, {"smiles": "CC[C@]12C=CCN3CC[C@@]4(c5ccc(OC)cc5N(C)[C@H]4[C@@](O)(C(=O)OC)[C@@H]1OC(=O)CCCN1CCOCC1)[C@@H]32", "growth": "110%"}, {"smiles": "Nc1ccc([N+](=O)[O-])cc1N=C/C=C/c1ccccc1", "growth": "42.9%"}, {"smiles": "Cc1nc2sc(C(=O)Nc3ccc(Cl)cc3)c(N)c2cc1C(O)c1ccccc1", "note": "(stereo not given)", "growth": "28.9%"}, {"smiles": "S=c1[nH]c2cc(Cl)ccc2o1", "growth": "98.6%"}, {"smiles": "CN(C)c1ccc(/C=C2/C=C(c3ccccc3)OC2=O)cc1", "growth": "91.7%"}, {"smiles": "COc1ccc(-c2ccc(=O)oc2C#Cc2cc(OC)c(OC)c(OC)c2)cc1O", "growth": "22.5%"}, {"smiles": "C#Cc1cccc(Nc2nc3ccc([N+](=O)[O-])cc3nc2Nc2cccc(C#C)c2)c1", "growth": "-69.4% (active)"}, {"smiles": "CC(C(=O)O)n1c(O)c(C=Nc2cccnc2)sc1=S", "note": "(stereo not given)", "growth": "98.4%"}, {"smiles": "O=C(/C=C/c1ccc(Br)cc1)c1ccc(-n2cc(CN3CCN(c4cc5c(cc4F)c(=O)c(C(=O)O)cn5C4CC4)CC3)nn2)cc1", "growth": "95%"}, {"smiles": "Cn1cccc1/C=C1\\C(=O)Nc2ccccc21", "growth": "50.9%"}, {"smiles": "O=C1N[C@@H]2[C@@H](O)[C@@H](O)[C@H](O)C[C@H]2c2cc3c(c(O)c21)OCCO3", "growth": "-11.9% (active)"}, {"smiles": "Cc1ccc2[nH]c(-c3ccc(S(C)(=O)=O)cc3)c(/C=N/N=C(N)N)c2c1", "growth": "35.3%"}, {"smiles": "CCOC(=O)c1c(C)nc2c(c1N)CC(=O)N2Cc1cc(OC)c(OC)c(OC)c1", "growth": "28.5%"}, {"smiles": "COc1ccc2nc(SCC(=O)Nc3ccccc3C)[nH]c2c1", "growth": "99.8%"}, {"smiles": "Cc1cc(C)cc(Nc2ccc([N+](=O)[O-])c(NCCN3CCOCC3)n2)c1", "growth": "11.5%"}, {"smiles": "Cc1ccc(C)n1/C=C/n1c(C)ccc1C", "growth": "106%"}, {"smiles": "Oc1c(CN2CCCC2)cc(COCc2ccccc2)c2cccnc12", "growth": "11.3%"}, {"smiles": "CCc1cccc(Sc2cc(C(=O)N3Cc4ccc(OCCN(C)C)cc4C3)ccc2O)c1", "growth": "30.7%"}, {"smiles": "O=P(O)(O)OCC1OC(n2cnc3c(NCc4ccccc4)ncnc32)C(O)C1O", "note": "(stereo not given)", "growth": "9.47% (active)"}, {"smiles": "C=CCN=C(N)SCCCCCCSC(N)=NCC=C", "growth": "96.4%"}, {"smiles": "COc1ccc(Cn2cc(C(=O)N=Nc3c(O)[nH]c4c(Cl)cccc34)nn2)cc1", "growth": "107%"}, {"smiles": "O=C(Nc1ccccc1)c1sc(-c2ccccc2)cc1O", "growth": "97.4%"}, {"smiles": "CS(=O)(=O)Nc1cc(-c2ccc3ncnc(Nc4ccc5c(cnn5Cc5cccnc5)c4)c3c2)cnc1Cl", "growth": "84.7%"}, {"smiles": "CC1(C)CC[C@]2(C(=O)O)CC[C@]3(C)C(=CC[C@@H]4[C@@]5(C)C[C@@H](Cc6cn([C@@H]7O[C@H](CO)[C@@H](O)[C@H](O)[C@H]7O)nn6)[C@H](O)C(C)(C)[C@@H]5CC[C@]43C)[C@@H]2C1", "growth": "106%"}, {"smiles": "CCN1C(=O)N(CC)C2C1NN=c1s/c(=C\\c3ccccc3Br)c(=O)n12", "note": "(stereo not given)", "growth": "8.51% (active)"}, {"smiles": "Cc1ccc(Nc2nc(-c3ccc(F)cc3)c(C#N)c(=O)n2C)cc1", "growth": "55%"}, {"smiles": "N#Cc1c(N2CCOCC2)nc(=S)[nH]c1-c1ccccc1", "growth": "86.6%"}, {"smiles": "COc1cccc(/C=C/C(=O)c2cc3c(N)c(C(=O)Nc4ccccc4C)sc3nc2C)c1", "growth": "8.29% (active)"}, {"smiles": "COc1ccc(C2=NN(C(C)=O)C(c3ccc(Oc4ccnc5cc(Cl)ccc45)c(OC)c3)C2)cc1", "note": "(stereo not given)", "growth": "90.6%"}, {"smiles": "CCOC(=O)C/C(=N\\Nc1cc(=O)[nH]c2ccc(Cl)cc12)C(=O)OCC", "growth": "105%"}, {"smiles": "COC(=O)C1=C(C)NC(C)=C(C(=O)OCC(C)C)C1c1ccccc1[N+](=O)[O-]", "note": "(stereo not given)", "growth": "41%"}, {"smiles": "Cc1ccc(S(=O)(=O)n2cc(C3C(Cl)C(=O)N3c3ccc(N4CCOCC4=O)cc3)c3ccccc32)cc1", "note": "(stereo not given)", "growth": "28%"}, {"smiles": "CS(=O)(=O)Nc1cncc(-c2ccc3ncnc(Nc4ccc(F)c(Cl)c4)c3c2)c1", "growth": "51.1%"}, {"smiles": "N=C(N)c1ccc(-c2ccc(-c3ccc(F)cc3)s2)s1", "growth": "-74.2% (active)"}, {"smiles": "CCN(CC)c1ccc(/C=N/NC(=O)c2ccc(Nc3ccnc(C(F)(F)F)c3)cc2)c(O)c1", "growth": "19.6%"}]}]}
